PubChem BioAssay (Tox21)
Records with an inconclusive call do not appear. Active and inactive are the calls of the source. Unless noted, calls follow the shape of the full dose curve.

Assays:
[1] = qHTS assay to identify small molecule antagonists of the estrogen receptor beta (ER-beta) signaling pathway - cell viability counter screen (AID 1259382; active = well fitted curve in the direction sought with a large enough effect in the repeat runs; an effect the other way counts as inactive or inconclusive;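 also: HEK293T cells carrying ER-beta-UAS-bla reporter stimulated with estradiol; series mostly up to about 92 µM; nearly all actives have a fitted effect of over 55% in size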)
How it was run: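 Luminescent ATP read-out (CellTiter-Glo, 30 min, RT) taken in the same wells as the bla reporter assay. HEK293T ER-beta-UAS-bla cells in 2% charcoal-stripped FBS were exposed to compounds with 1nM E2 for 16 hr at 37C.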

[2] = qHTS assay to identify small molecule agonists of the estrogen receptor alpha (ER-alpha) signaling pathway in the presence of an antagonist - cell viability counter screen (AID 1259386; active = well fitted curve in the direction sought with a large enough effect in the repeat runs; an effect the other way counts as inactive or inconclusive;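 also: series mostly up to about 92 µM; cells exposed to compounds for 22 h at 37 °C before the viability read; nearly all actives have a fitted effect of over 30% in size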)
How it was run: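 Read-out: CellTiter-Fluor fluorescence after 1hr reagent incubation, measured in the same wells as the luciferase readout. VM7Luc4E2 cells were exposed to 15 compound concentrations with 10.0nM ICI-182,780 for 22hr at 37C.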

[3] = biological target: Progesterone receptor (Homo sapiens) (UniProt P06401); experiment: qHTS assay to identify small molecule agonists of the progesterone receptor (PR) signaling pathway (AID 1346784); also: nearly all actives have a fitted effect of over 30% in size
Sequence of Progesterone receptor (Homo sapiens) (P06401 whole entry, looked up): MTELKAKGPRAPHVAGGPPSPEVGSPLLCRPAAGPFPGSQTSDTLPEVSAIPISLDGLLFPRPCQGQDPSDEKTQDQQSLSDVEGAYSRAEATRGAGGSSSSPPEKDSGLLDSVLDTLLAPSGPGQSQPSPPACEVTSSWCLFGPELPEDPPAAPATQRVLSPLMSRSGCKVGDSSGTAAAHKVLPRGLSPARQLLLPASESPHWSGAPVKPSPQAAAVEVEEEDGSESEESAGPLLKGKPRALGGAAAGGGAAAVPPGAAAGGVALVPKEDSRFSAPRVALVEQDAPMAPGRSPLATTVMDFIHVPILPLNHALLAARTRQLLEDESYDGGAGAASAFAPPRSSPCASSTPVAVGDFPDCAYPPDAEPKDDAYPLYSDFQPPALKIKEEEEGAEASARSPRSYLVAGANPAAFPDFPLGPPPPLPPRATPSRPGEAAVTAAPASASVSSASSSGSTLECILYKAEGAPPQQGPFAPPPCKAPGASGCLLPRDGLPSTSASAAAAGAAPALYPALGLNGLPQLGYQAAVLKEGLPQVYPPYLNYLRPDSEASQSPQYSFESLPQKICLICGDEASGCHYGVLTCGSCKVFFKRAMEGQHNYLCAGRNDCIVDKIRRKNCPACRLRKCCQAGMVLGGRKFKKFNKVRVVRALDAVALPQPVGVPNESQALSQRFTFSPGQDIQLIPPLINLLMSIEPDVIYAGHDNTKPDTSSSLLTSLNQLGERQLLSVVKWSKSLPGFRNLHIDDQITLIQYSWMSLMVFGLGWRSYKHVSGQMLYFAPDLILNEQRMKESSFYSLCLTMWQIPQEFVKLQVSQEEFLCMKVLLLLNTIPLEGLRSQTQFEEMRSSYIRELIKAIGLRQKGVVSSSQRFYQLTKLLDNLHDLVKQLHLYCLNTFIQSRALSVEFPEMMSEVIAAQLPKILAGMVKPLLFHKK
How it was run: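 Fluorescence from LiveBLAzer B/G FRET substrate cleavage (2 hr, RT) reported PR activation in PR-UAS-bla HEK 293T cells treated 16 hr at 37C/5% CO2 with compounds; medium contained 2% charcoal-stripped FBS.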

[4] = biological target: Progesterone receptor (Homo sapiens) (UniProt P06401); experiment: qHTS assay to identify small molecule antagonists of the progesterone receptor (PR) signaling pathway (AID 1346795; active = well fitted inhibition curve with a large enough effect in the signal ratio in the repeat runs, not every such curve was filed as active; the % refers to the signal ratio)
How it was run: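 Fluorescence intensity measured 2 hr after adding beta-lactamase FRET substrate to PR-UAS-bla HEK293T cells that had been co-treated 16 hr with compound and 1 nM R5020 (final concentration) in 2% charcoal-stripped FBS.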

[5] = qHTS assay to identify small molecule agonists or antagonists of the thyroid stimulating hormone receptor (TSHR) signaling pathway - wild type cell line counter screen (AID 1259384)
How it was run: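 Wild-type HEK293 cells were plated 18 h at 37 C/5% CO2, pin-dosed with compound plus Ro20-1724 medium, held 30 min at room temperature, then given cAMP-d2 and anti-cAMP-cryptate; fluorescence was read after 1 h. Fifteen concentrations, triplicate.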

[6] = biological target: Thyrotropin receptor (Homo sapiens) (UniProt P16473); experiment: qHTS assay to identify small molecule antagonists of the thyroid stimulating hormone receptor (TSHR) signaling pathway (AID 1259385); also: nearly all actives have a fitted effect of over 20% in size
Sequence of Thyrotropin receptor (Homo sapiens) (P16473 whole entry, looked up): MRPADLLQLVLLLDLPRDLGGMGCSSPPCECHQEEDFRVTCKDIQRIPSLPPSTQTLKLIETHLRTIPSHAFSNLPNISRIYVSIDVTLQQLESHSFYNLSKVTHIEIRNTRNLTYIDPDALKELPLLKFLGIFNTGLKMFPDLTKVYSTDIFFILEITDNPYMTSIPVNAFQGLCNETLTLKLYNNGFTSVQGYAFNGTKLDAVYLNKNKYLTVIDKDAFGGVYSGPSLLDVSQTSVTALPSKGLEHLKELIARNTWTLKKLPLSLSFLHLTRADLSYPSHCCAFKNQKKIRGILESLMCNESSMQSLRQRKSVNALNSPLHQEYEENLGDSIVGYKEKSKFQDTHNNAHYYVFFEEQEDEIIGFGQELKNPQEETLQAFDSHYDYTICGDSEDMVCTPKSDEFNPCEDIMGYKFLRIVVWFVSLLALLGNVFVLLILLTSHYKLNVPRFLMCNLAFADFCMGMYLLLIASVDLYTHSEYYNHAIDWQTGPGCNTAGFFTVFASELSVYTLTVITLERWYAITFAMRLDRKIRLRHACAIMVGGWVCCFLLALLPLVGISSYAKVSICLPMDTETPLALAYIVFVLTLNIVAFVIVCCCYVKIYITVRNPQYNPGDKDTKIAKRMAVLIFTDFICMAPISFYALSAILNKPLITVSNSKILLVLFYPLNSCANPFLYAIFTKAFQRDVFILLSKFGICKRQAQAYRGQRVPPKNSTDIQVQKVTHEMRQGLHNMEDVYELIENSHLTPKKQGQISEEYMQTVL
How it was run: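 TSHR-HEK293 cells were plated and held 18 h at 37C/5% CO2, then given compound plus Ro20-1724 and stimulated with TSH at 1.5 ng/mL final. After 30 min at room temperature, cAMP was detected with cAMP-d2/anti-cAMP-cryptate (1 h) by fluorescence.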

[7] = qHTS assay to identify small molecule antagonists of the progesterone receptor (PR) signaling pathway - cell viability counter screen (AID 1346798; active = well fitted curve in the direction sought with a large enough effect in the repeat runs; an effect the other way counts as inactive or inconclusive; also: series mostly up to about 92 µM; nearly all actives have a fitted effect of over 50% in size)
How it was run: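 CellTiter-Glo luminescence; PR-UAS-bla HEK293T, 3,000 cells/well; compound + R5020, 16 hr, 37C/5% CO2; 30 min RT before read.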

[8] = qHTS assay to identify small molecule agonists of the progesterone receptor (PR) signaling pathway - cell viability counter screen (AID 1346799); also: nearly all actives have a fitted effect of over 45% in size
How it was run: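 In parallel with the beta-lactamase readout, cytotoxicity toward PR-UAS-bla HEK293T cells was measured by CellTiter-Glo luminescence following 16 hr compound incubation in 2% charcoal-stripped FBS medium.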

[9] = biological target: Estrogen receptor (Homo sapiens) (UniProt P03372); experiment: qHTS assay to identify small molecule agonists of the estrogen receptor alpha (ER-alpha) signaling pathway in the presence of an antagonist (AID 1259383); also: top concentration of the series differs between compounds; nearly all actives have a fitted effect of over 15% in size
Sequence of Estrogen receptor (Homo sapiens) (P03372 whole entry, looked up): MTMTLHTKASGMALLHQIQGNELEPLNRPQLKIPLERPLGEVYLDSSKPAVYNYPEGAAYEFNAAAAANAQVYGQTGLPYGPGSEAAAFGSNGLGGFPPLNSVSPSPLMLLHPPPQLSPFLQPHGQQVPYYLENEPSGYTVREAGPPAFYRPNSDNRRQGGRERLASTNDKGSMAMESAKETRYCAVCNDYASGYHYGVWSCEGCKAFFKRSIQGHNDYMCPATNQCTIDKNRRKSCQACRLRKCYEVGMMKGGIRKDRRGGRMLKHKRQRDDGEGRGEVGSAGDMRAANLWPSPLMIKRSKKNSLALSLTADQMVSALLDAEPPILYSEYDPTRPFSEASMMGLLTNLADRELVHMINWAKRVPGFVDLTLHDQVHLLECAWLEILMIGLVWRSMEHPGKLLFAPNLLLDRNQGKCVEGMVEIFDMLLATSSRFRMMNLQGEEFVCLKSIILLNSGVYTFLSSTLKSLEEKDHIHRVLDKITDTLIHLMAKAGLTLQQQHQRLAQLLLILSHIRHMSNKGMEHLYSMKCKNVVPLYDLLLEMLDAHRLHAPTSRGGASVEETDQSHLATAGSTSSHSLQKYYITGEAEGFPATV
How it was run: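 Luciferase luminescence (ONE-Glo, 30min at room temperature) measured in VM7Luc4E2 cells after 22hr compound exposure at 15 concentrations, with 10.0nM ICI-182,780 final present; cells express endogenous ER-alpha and carry four EREs upstream of luciferase.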
% is scaled to controls: 0 for no effect and ±100 for the full control effect.

CCOc1ccc(NC(=O)OC(C)C)cc1OCC
inactive: outcome [1] | Potency [2] | Potency [3] | Potency [4]

CCCCC(C)C(=O)O (stereo not drawn)
inactive: outcome [1] | outcome [5] | outcome [6] | Potency [2] | Potency [4] | Potency [7] | Potency [8]

NS(=O)(=O)c1cc2c(cc1Cl)NC(C(Cl)Cl)NS2(=O)=O (stereo not drawn)
inactive: outcome [1] | outcome [5] | Potency [2] | Potency [3] | Potency [4] | Potency [8]

C1=CCC(c2ccccc2)CC1 (stereo not drawn)
inactive: outcome [1] | outcome [6] | Potency [2] | Potency [3] | Potency [4] | Potency [8]

C=C(C)C(=O)OC1CC(C)CC(C)(C)C1 (stereo not drawn)
inactive: outcome [1] | Potency [2] | Potency [3] | Potency [4] | Potency [7] | Potency [8]

CCCCC/C=C/CC(=O)OC
inactive: outcome [1] | outcome [6] | Potency [2] | Potency [3] | Potency [7] | Potency [8]

c1ccc(CNc2ncnc3nc[nH]c23)cc1
inactive: outcome [1] | outcome [5] | outcome [6] | Potency [2] | Potency [4]

FC(F)(F)c1ccc(Cl)cc1Cl
inactive: outcome [1] | outcome [5] | Potency [2] | Potency [4] | Potency [7] | Potency [8]

Cc1ccccc1N1CCN(CCc2nnc3n2CCCC3)CC1
inactive: outcome [1] | outcome [6] | Potency [2] | Potency [4] | Potency [7]

BrC/C=C/CBr
inactive: activity change, negative = cytotoxicity [1] 3.59% [at 19 µM] | activity change, negative = cytotoxicity [2] 2.04% [at 19 µM] | activation [3] 1.6% [at 19 µM] | activity change, negative = inhibition [4] -3.92% [at 18.9 µM] | activity change, negative = cytotoxicity [7] 20.7% [at 18.9 µM] | activity change, negative = cytotoxicity [8] 0% [at 19 µM]

CN[C@@H]1[C@@H](O)[C@@H](O[C@@H]2[C@H](O)[C@H](O[C@H]3OC(CN)=CC[C@H]3N)[C@@H](N)C[C@H]2N)OCC1(C)O (stereo partly drawn)
inactive: outcome [1] | outcome [5] | Potency [2] | Potency [4] | Potency [8]

CCOC(=O)OCC/C(SC(=O)OCC)=C(\C)N(C=O)Cc1cnc(C)nc1N
inactive: outcome [1] | outcome [5] | Potency [2] | Potency [3] | Potency [4] | Potency [7] | Potency [8]

NC(Cc1c[nH]c2ccccc12)C(=O)O (stereo not drawn)
inactive: outcome [1] | outcome [6] | Potency [2] | Potency [3] | Potency [4] | Potency [7] | Potency [8]

CCCCCC1CCCC(=O)O1 (stereo not drawn)
inactive: outcome [1] | outcome [5] | Potency [2] | Potency [3]

CCC(=O)OCCC(C)CCC=C(C)C (stereo not drawn)
inactive: outcome [1] | outcome [5] | outcome [6] | Potency [2] | Potency [4] | Potency [7] | Potency [8]

C=COCCOCCOC=C
inactive: outcome [1] | Potency [2] | Potency [3] | Potency [4] | Potency [7] | Potency [8]

c1ccccc1
inactive: outcome [1] | outcome [5] | outcome [6] | Potency [2] | Potency [4] | Potency [7] | Potency [8]

Cc1oc(=O)oc1CN1CCN(c2cc3c(cc2F)c(=O)c(C(=O)O)c2n3C(C)S2)CC1 (stereo not drawn)
inactive: outcome [9] | outcome [5] | outcome [6] | Potency [2] | Potency [4] | Potency [7] | Potency [8]

CCC(C)(CCC(C)C)C(=O)[O-].CCC(C)(CCC(C)C)C(=O)[O-].[Zn+2] (stereo not drawn)
inactive: outcome [1] | Potency [2] | Potency [4] | Potency [7] | Potency [8]

CN(C)CCCNCCC#N
inactive: outcome [1] | Potency [2] | Potency [3] | Potency [4] | Potency [8]

CN(C)CCOCCN(C)CCO
inactive: outcome [9] | outcome [5] | outcome [6] | Potency [2] | Potency [3] | Potency [4] | Potency [7] | Potency [8]

CC(=O)OC(C)(C)Cc1ccccc1
inactive: outcome [6] | Potency [2] | Potency [3] | Potency [4] | Potency [7] | Potency [8]

CC(C)CCCCCCOC(=O)C1CCCCC1C(=O)OCCCCCCC(C)C (stereo not drawn)
inactive: outcome [9] | outcome [5] | outcome [6] | Potency [2] | Potency [3] | Potency [4] | Potency [7] | Potency [8]

O=c1[nH]c(=O)c2[nH]c(=O)[nH]c2[nH]1
inactive: activation [9] 0.0928% [at 8.39 µM] | activity change, negative = cytotoxicity [2] 1.17% [at 8.39 µM] | activation [3] -0.558% [at 8.39 µM] | activity change, negative = inhibition [4] 0.247% [at 8.39 µM] | activity change, negative = cytotoxicity [8] -1.97% [at 8.39 µM]

F[Si-2](F)(F)(F)(F)F
inactive: outcome [9] | outcome [5] | outcome [6] | Potency [2] | Potency [3] | Potency [4] | Potency [7] | Potency [8]

C[C@H]1O[C@H](O[C@H]2[C@H](O)[C@@H](O)[C@@H](O[C@H]3[C@H](O)[C@@H](O)[C@H](O)O[C@@H]3CO)O[C@@H]2CO)[C@H](O)[C@@H](O)[C@@H]1N[C@H]1C=C(CO)[C@@H](O)[C@H](O)[C@H]1O
inactive: outcome [1] | Potency [2] | Potency [4] | Potency [7] | Potency [8]

COc1cc2c3cc1Oc1cc(ccc1O)C[C@@H]1c4c(cc(OC)c(O)c4Oc4ccc(cc4)C[C@@H]3N(C)CC2)CC[N+]1(C)C
inactive: outcome [5] | Potency [2] | Potency [3] | Potency [4] | Potency [7] | Potency [8]
